“And” between values parts separate entries of the source, which are not always exact repeats. Identical values can stand only once. In all, about 330,000 compounds went through this assay and about 2,600 (0.79%) were called active. For the sample, actives were picked, then their nearest neighbours and some compounds at random. Unmarked numbers belong to inactive results.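 How the source made its calls: active means mean ATP rescue above about 67%, or every replicate alone reaching that limit (limit read from the data, passing the limit was not always enough); inconclusive means no clear call, values can overlap the other calls; inactive means mean under the limit and some replicate under it.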
Test: suppressors of statin myotoxicity in C2C12 myotubes, primary screen, cell-based, single point, plate reader (AID 602340);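 further: myotubes were challenged with 10 µM simvastatin during compound exposure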
Details: C2C12 myotubes + simvastatin, ATP luminescence, 48 h; at 7.49 µM; hits give high values; scaled: DMSO 0, geranylgeraniol control 100

Q: Which rescue of ATP level does the source give for CCN1CCN(CCCCOc2ccccc2F)CC1 here?
A: 12.7%

Q: With C[C@H](CO)N1C[C@H](C)[C@H](CN(C)C(=O)C2CCOCC2)Oc2ncc(-c3ccccc3)cc2C1=O as the molecule, how does the rescue of ATP level read?
A: -10.6%

Q: For C[C@@H]1CN([C@H](C)CO)C(=O)c2cc(NC(=O)Cc3cn(C)c4ccccc34)ccc2O[C@@H]1CN(C)S(=O)(=O)c1cccs1, which rescue of ATP level is on record?
A: 34.2%

Q: With COc1ccc2[nH]c(=O)c(CN(Cc3cccnc3)S(=O)(=O)c3ccccc3F)cc2c1 as the molecule, how does the rescue of ATP level read?
A: -38.6%

Q: Which rescue of ATP level does the source give for C[C@H](CO)N1C[C@H](C)[C@@H](CN(C)Cc2ccc(Cl)c(Cl)c2)Oc2ccc(NC(=O)Cn3cnnn3)cc2CC1=O here?
A: 88.7% (active)

Q: With CCCC(=O)N(CCc1ccccc1)Cc1nc2ccccc2c(=O)[nH]1 as the molecule, how does the rescue of ATP level read?
A: 4.48%

Q: With CCCN1[C@H](C(=O)N[C@H](C)c2ccccc2)[C@@H](CO)[C@@H]2Cn3c(ccc(-c4cccc(F)c4)c3=O)[C@@H]21 as the molecule, how does the rescue of ATP level read?
A: 25.4%

Q: Which rescue of ATP level does the source give for C[C@H]1CCCCO[C@@H](CN(C)C(=O)Nc2cccc3ccccc23)[C@@H](C)CN([C@@H](C)CO)C(=O)c2cc(NS(=O)(=O)c3ccc(Cl)cc3)ccc2O1 here?
A: 125% (active)

Q: Which rescue of ATP level does the source give for CC(C)CC#Cc1cnc2c(c1)C(=O)N([C@@H](C)CO)C[C@H](C)[C@@H](CN(C)S(=O)(=O)c1cn(C)cn1)O2 here?
A: -12.3%

Q: With Cc1cccc(C=CC(=O)c2ccc(Cl)cc2)c1 as the molecule, how does the rescue of ATP level read?
A: 3.66%

Q: Which rescue of ATP level does the source give for O=C(N/N=C/c1cccc(Br)c1)c1ccc(N2CCCC2=O)cc1 here?
A: -20%

Q: For CN1C(C(=O)NCc2ccco2)CC2Cn3c(nc4ccccc43)C21 (stereo not drawn), which rescue of ATP level is on record?
A: 2.87%

Q: Which rescue of ATP level does the source give for Cc1ccc(C2(c3ccc(C)cc3)NC(=O)N(Cc3c(C)noc3C)C2=O)cc1 here?
A: 195% (active)

Q: With CC(C)NC(=O)N(C)C[C@@H]1Oc2ncc(-c3ccc(C(=O)N(C)C)cc3)cc2C(=O)N([C@H](C)CO)C[C@H]1C as the molecule, how does the rescue of ATP level read?
A: -0.478%

Q: With COc1ccc(S(=O)(=O)N2CC[C@H]3[C@@H](CO)N(C)c4ccc(C#Cc5ccccc5OC)cc4[C@H]32)cc1 as the molecule, how does the rescue of ATP level read?
A: 36%

Q: With C/C=C/c1ccc2c(c1)O[C@@H](CN(C)CC1CCOCC1)[C@@H](C)CN([C@H](C)CO)S2(=O)=O as the molecule, how does the rescue of ATP level read?
A: 1.59%

Q: For O=C(Nc1ccccc1)N1C[C@H]2[C@@H](c3ccccc31)[C@H](CO)N2Cc1ccc(F)cc1, which rescue of ATP level is on record?
A: 3.11%

Q: Which rescue of ATP level does the source give for CC(=O)c1c(C)n(-c2ccc(C)cc2)c2ccc(O)cc12 here?
A: -0.235%

Q: For CCCNC(=O)N1C[C@H]2[C@@H](c3ccccc31)[C@H](CO)N2C(=O)NC(C)C, which rescue of ATP level is on record?
A: -5.25%

Q: Which rescue of ATP level does the source give for Oc1ccc(-c2onc3ccc(Cl)cc23)cc1 here?
A: 108% (active)

Q: For O=C(C[C@H]1C=C[C@H](NC(=O)CN2CCOCC2)[C@@H](CO)O1)NCc1cccc(F)c1, which rescue of ATP level is on record?
A: -2.71%

Q: With O=C(NCc1ccco1)c1cc2sccc2n1Cc1ccc(F)cc1 as the molecule, how does the rescue of ATP level read?
A: 160% (active)

Q: With CCC(=O)N[C@H]1CC[C@H](CCn2cc(-c3cccc(OC)c3)nn2)O[C@H]1CO as the molecule, how does the rescue of ATP level read?
A: -2.48%

Q: Which rescue of ATP level does the source give for COc1ccc(-c2cc(C(=O)Nc3ccccc3O)c3ccccc3n2)cc1 here?
A: 14.3%

Q: Which rescue of ATP level does the source give for C[C@@H]1CCCCO[C@@H](CN(C)Cc2ccc(Cl)c(Cl)c2)[C@@H](C)CN([C@@H](C)CO)C(=O)c2cc(NS(C)(=O)=O)ccc2O1 here?
A: -1.95%

Q: With COc1ccc2ccccc2c1CNCc1ccccn1 as the molecule, how does the rescue of ATP level read?
A: 88.1% (active)

Q: For O=C(NCc1ccco1)C1CCCN(S(=O)(=O)c2ccccc2)C1 (stereo not drawn), which rescue of ATP level is on record?
A: 133% (active)

Q: For C/C(=N\NC(=O)c1nc(C)cc(C)n1)c1ccccc1, which rescue of ATP level is on record?
A: 121% (active)

Q: For COc1ccc(S(=O)(=O)Nc2ccc3c(c2)C(=O)N([C@@H](C)CO)C[C@H](C)[C@H](CN(C)Cc2ccc4c(c2)OCO4)OCCCC[C@H](C)O3)cc1, which rescue of ATP level is on record?
A: -65.3%

Q: Which rescue of ATP level does the source give for Cc1nc(-c2ccc(F)cc2)c(CC(=O)N2CCN(S(=O)(=O)c3ccc(F)cc3)CC2)s1 here?
A: -5.66%

Q: For CN1c2ccccc2-c2nc3ccccc3n2C1c1ccco1 (stereo not drawn), which rescue of ATP level is on record?
A: 96.4% (active)

Q: Which rescue of ATP level does the source give for CC(=O)N1[C@@H]2c3ccc(-c4ccccc4)c(=O)n3C[C@@H]2[C@@H](CO)[C@@H]1C(=O)NCc1ccccc1F here?
A: 5.23%

Q: For CCC(CC)c1nnc(NS(=O)(=O)Cc2ccccc2)s1, which rescue of ATP level is on record?
A: 117% (active)

Q: Which rescue of ATP level does the source give for COCC(=O)N1C[C@H]2[C@@H](c3ccccc31)[C@@H](CO)N2C(=O)NC(C)C here?
A: 17%

Q: For COCCN1C(=O)N[C@@H](c2ccccc2)C(C(=O)OC)=C1C, which rescue of ATP level is on record?
A: -10.8%

Q: For COc1ccc2nc(N3CCN(C(=O)c4ccc([N+](=O)[O-])o4)CC3)sc2c1, which rescue of ATP level is on record?
A: 73.2% (active)

Q: Which rescue of ATP level does the source give for CCC(=O)N(C)C[C@H]1[C@H](c2ccc(C3=CCCCC3)cc2)[C@@H](CO)N1C(C)=O here?
A: 16.5%

Q: With Cc1cc(C(=O)OCC(=O)c2c(N)n(C)c(=O)n(C)c2=O)c(C)o1 as the molecule, how does the rescue of ATP level read?
A: 148% (active)

Q: For O=C(NCc1ccco1)c1ccc(Cn2c(=O)c3sccc3n(Cc3ccc(F)cc3)c2=O)cc1, which rescue of ATP level is on record?
A: -13.7%

Q: Which rescue of ATP level does the source give for C[C@@H]1CN([C@H](C)CO)C(=O)c2cc(-c3ccc(C(=O)N(C)C)cc3)cnc2O[C@H]1CN(C)C(=O)C1CC1 here?
A: 5.72%

Q: With Cc1cccc(-c2ccc([C@@H]3[C@H](CO)N4CCCCN(C(=O)c5ccc6c(c5)OCO6)C[C@@H]34)cc2)c1 as the molecule, how does the rescue of ATP level read?
A: -11.7%

Q: With CC(=N\NC(=O)c1cc(Br)ccc1O)/C(=N/O)C(=O)Nc1ccccc1 as the molecule, how does the rescue of ATP level read?
A: -1.86%

Q: For COc1ccc(NC(=O)N(C)C[C@H]2Oc3ncc(C#C[C@@H](C)O)cc3C(=O)N([C@H](C)CO)C[C@H]2C)cc1, which rescue of ATP level is on record?
A: 12.8% and -6.34% and 21.2%

Q: With O=C(Nc1ccccc1F)N1C[C@H]2[C@@H](c3ccccc31)[C@H](CO)N2C(=O)c1ccccn1 as the molecule, how does the rescue of ATP level read?
A: 45.1%

Q: Which rescue of ATP level does the source give for O=C(C[C@H]1C[C@@H]2c3cc(NC(=O)CC4CC4)ccc3O[C@@H]2[C@H](CO)O1)NCc1cccnc1 here?
A: -11%

Q: With CCOc1ccc(NC(=O)CN(C)C(=O)Cc2sc(C)nc2-c2ccc(F)cc2)cc1OCC as the molecule, how does the rescue of ATP level read?
A: 8.47%

Q: With CNC[C@H]1Oc2cc(-c3cccnc3)ccc2S(=O)(=O)N([C@@H](C)CO)C[C@H]1C as the molecule, how does the rescue of ATP level read?
A: -14.4%

Q: For COc1ccc(C(O)c2nc(-c3ccc(OC)nc3)cs2)cc1 (stereo not drawn), which rescue of ATP level is on record?
A: 4.92%

Q: Which rescue of ATP level does the source give for CC(=O)C1=C(O)C(=O)N(c2ccc(S(N)(=O)=O)cc2)C1c1ccccc1F (stereo not drawn) here?
A: 106% (active)

Q: For CCCC(=O)Nc1ccc2c(c1)C(=O)N(C)C[C@@H](OC)[C@@H](C)CN(Cc1cncnc1)[C@@H](C)CO2, which rescue of ATP level is on record?
A: -0.178%

Q: Which rescue of ATP level does the source give for COc1cccc(NC(=O)CN(C)C(=O)/C=C/c2cn(-c3ccccc3)nc2-c2cccs2)c1 here?
A: -0.997%

Q: Which rescue of ATP level does the source give for C[C@H]1CN([C@@H](C)CO)C(=O)c2c(c3ccccc3n2C)-c2ccccc2CO[C@H]1CN(C)C(=O)Nc1ccc(F)cc1 here?
A: 19.1%

Q: Which rescue of ATP level does the source give for COc1ccc(C2=NN(C(=O)CSc3nc(=O)n4ccc(C)cc4n3)C(c3ccc(C)cc3)C2)cc1 (stereo not drawn) here?
A: 34.4%

Q: With Cc1[nH]c(=O)c(C(=O)/C=C/c2ccccc2)c2c1CCCC2 as the molecule, how does the rescue of ATP level read?
A: 165% (active)

Q: Which rescue of ATP level does the source give for O=c1c2ccccc2ncn1CCCCOc1ccccc1F here?
A: -4.17%

Q: For COc1ccccc1CNC(=O)C1CCN(c2nc3ccccc3o2)CC1, which rescue of ATP level is on record?
A: 15.8%

Q: With CCC(=O)Nc1ccc2nn(-c3ccc(F)cc3)nc2c1 as the molecule, how does the rescue of ATP level read?
A: -5.86%

Q: With O=C(C[C@H]1C=C[C@@H](NC(=O)C2CCOCC2)[C@@H](CO)O1)NCC1CCCCC1 as the molecule, how does the rescue of ATP level read?
A: -2.92%

Q: For O=C(N[C@H]1CC[C@H](CCNS(=O)(=O)c2ccc(F)cc2)O[C@H]1CO)C1CCCC1, which rescue of ATP level is on record?
A: 6.44%

Q: With Cc1ccc(C(=O)NC23CC4CC(CC(C4)C2)C3)c(Cl)c1 as the molecule, how does the rescue of ATP level read?
A: -14.4%

Q: For C[C@H](CO)N1C[C@H](C)[C@@H](CN(C)C(=O)Nc2ccccc2)Oc2ccc(N(C)C)cc2C1=O, which rescue of ATP level is on record?
A: 4.49%

Q: For Cc1ccc(C2=CSC3=NS(=O)(=O)CCN23)cc1C, which rescue of ATP level is on record?
A: 1.19%

Q: For CCC(=O)Nc1ccc2c(c1)OC[C@H](C)N(CC1CCCCC1)C[C@@H](C)[C@H](OC)CN(C)C2=O, which rescue of ATP level is on record?
A: 13.2%

Q: For O=S(=O)(c1ccccc1)N(CC(O)CN1CCCCC1)c1ccccc1 (stereo not drawn), which rescue of ATP level is on record?
A: 152% (active)

Q: With COCC#Cc1ccc2c(c1)O[C@H](CN(C)Cc1ccc3c(c1)OCO3)[C@H](C)CN([C@H](C)CO)S2(=O)=O as the molecule, how does the rescue of ATP level read?
A: 15.6%

Q: Which rescue of ATP level does the source give for CCCN(C)C[C@@H]1Oc2ncc(C#CC3CC3)cc2C(=O)N([C@H](C)CO)C[C@H]1C here?
A: 8.64%

Q: For CC(C)(C)OC(=O)N[C@H](C(=O)OC(C)(C)C)c1ccc(Br)cc1, which rescue of ATP level is on record?
A: -4.69%

Q: With C[C@@H]1CN([C@@H](C)CO)C(=O)c2cccc(NC(=O)Nc3ccc(F)cc3)c2O[C@@H]1CN(C)C(=O)Nc1ccccc1 as the molecule, how does the rescue of ATP level read?
A: 7.96%

Q: Which rescue of ATP level does the source give for COCC(=O)Nc1ccc2c(c1)C(=O)N(C)[C@H]1CC[C@@H](CC(=O)Nc3cn(C)nc3C)O[C@@H]1CO2 here?
A: -1.7%

Q: With C[C@@H]1CN([C@H](C)CO)C(=O)Cc2cc(NC(=O)Cn3cnnn3)ccc2O[C@H]1CN(C)CC1CCCCC1 as the molecule, how does the rescue of ATP level read?
A: 19.6%

Q: Which rescue of ATP level does the source give for Cc1ccc(-c2nc(CS(=O)(=O)CC(=O)NCc3ccc4c(c3)OCO4)c(C)o2)cc1 here?
A: 28.8%

Q: For CCOc1ccc(CCNC(=O)Nc2ccccc2)cc1OCC, which rescue of ATP level is on record?
A: 1.69%

Q: Which rescue of ATP level does the source give for Cn1c(N)c(C(=O)COC(=O)COc2ccc(Cl)cc2)c(=O)n(C)c1=O here?
A: 9.73%
